According to PubChem BioAssay (NCATS):
Where “and” joins values, the source holds several entries; their conditions need not be identical. Identical values can stand only once. Inconclusive results are not listed. Calls of active or inactive are those of the source. Unless noted, calls follow the shape of the dose curve; as a rule, active = well fitted curve in the direction sought with a large enough effect; inconclusive = small, poorly fitted or top-dose-only effect, or another doubt; inactive = no such curve, though single readings can be large; an effect the other way counts as inactive or inconclusive.

Key:
[1] = Cell Viability - SH-SY5Y (AID 544); also: nearly all actives have a fitted effect of over 55% in size; also: potency is read from the fitted curve at half-maximal effect
Outline: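 Human neuroblastoma SH-SY5Y cells (1500/well) in complete medium were exposed to compounds for 40 hr at 37 °C; intracellular ATP was then quantified by CellTiter-Glo luminescence after 20 min at room temperature. AC50 came from Hill-equation concentration-response fits.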

[2] = Cellular Toxicity (caspase-3) Jurkat (AID 655); conditions: Jurkat caspase-3 activation, luminescence, DMSO = 0%, tamoxifen = 100%; at 92.2 µM (top of the series);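 also: cells exposed to compound for 16 h at 37 °C before reading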
Outline: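 Luminescent caspase-3/7 readout (aminoluciferin substrate cleavage) in human T-cell leukemia Jurkat cells after 16 hr compound exposure. Concentration-response normalized to DMSO and 100 uM tamoxifen; AC50 by standard Hill equation.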

[3] = Cellular Toxicity (caspase-3) N2a (AID 665);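 also: compound exposure lasted 16 h at 37 °C before readout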
Outline: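 Mouse N2a neuroblastoma cells (1500/well) were treated with compounds for 16 h at 37 °C, then caspase-3/7 activity was read by Caspase-Glo luminescence after 1 h at room temperature. Data were normalized to DMSO and 10 uM staurosporine; AC50 from Hill fits.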

[4] = molecular target: Cytochrome P450 3A4 (Homo sapiens) (UniProt P08684); experiment: qHTS Assay for Inhibitors and Substrates of Cytochrome P450 3A4 (AID 884); also: nearly all actives have a fitted effect of over 50% in size; also: potency is read from the fitted curve at half-maximal effect
Chain of Cytochrome P450 3A4 (Homo sapiens) (P08684 whole entry, looked up): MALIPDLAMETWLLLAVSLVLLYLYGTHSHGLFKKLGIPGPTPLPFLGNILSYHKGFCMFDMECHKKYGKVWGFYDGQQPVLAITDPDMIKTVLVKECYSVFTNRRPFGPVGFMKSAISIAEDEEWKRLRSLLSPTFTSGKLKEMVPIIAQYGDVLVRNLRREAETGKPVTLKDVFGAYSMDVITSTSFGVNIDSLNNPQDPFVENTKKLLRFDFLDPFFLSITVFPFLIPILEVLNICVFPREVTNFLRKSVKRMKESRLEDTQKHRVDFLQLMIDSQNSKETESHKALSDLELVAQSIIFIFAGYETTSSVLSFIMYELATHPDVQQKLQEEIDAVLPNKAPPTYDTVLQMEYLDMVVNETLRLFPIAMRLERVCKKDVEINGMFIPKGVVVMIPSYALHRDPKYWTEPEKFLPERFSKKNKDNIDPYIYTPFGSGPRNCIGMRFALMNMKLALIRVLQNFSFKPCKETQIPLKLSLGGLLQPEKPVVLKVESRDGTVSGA
Outline: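 20 nM human CYP3A4 with 25 uM Luciferin-PPXE (at KM) in 200 mM KPO4, preincubated 10 min with compound; NADPH regeneration started a 60 min RT reaction. Luciferin detected by luminescence, normalized to 57 uM ketoconazole as full inhibition.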

[5] = MultiTox-Fluor Cytotoxicity Assay - LYMP1-003 - Live Cells (AID 962);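 also: 0% = DMSO only and full loss = 92 µM tetraoctylammonium bromide; cytotoxic hits lower the live-cell protease signal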
Outline: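 LYMP1-003 human lymphoblastoid cells (2500/well) in complete medium were preincubated 5 hr at 37 C, then exposed to compounds for 16 hr at 37 C. Live-cell protease cleavage of GF-AFC read by fluorescence (Ex/Em 405/510); AC50 from Hill fits.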

[6] = Cell Viability - LYMP1-003 - Assay at 40 hr (AID 964); also: nearly all actives have a fitted effect of over 60% in size; also: potency is read from the fitted curve at half-maximal effect
Outline: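 Human lymphoblastoid LYMP1-003 cells, 2500/well in complete medium, rested 5 hr at 37 C, then exposed to compounds for 40 hr at 37 C. Viability read as intracellular ATP by CellTiter-Glo luminescence; AC50 from Hill fits of concentration-response data.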

[7] = Cell Viability - LYMP2-005 (AID 967); also: potency is read from the fitted curve at half-maximal effect
Outline: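 Steps: seed 2500 LYMP2-005 cells/well, incubate 5 h at 37 C, add compound, incubate 24 h at 37 C, add CellTiter-Glo, wait 30 min at RT, read luminescence. Concentration-response data fitted to Hill equation for AC50.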

[8] = Cell Viability - LYMP2-011 (AID 969); also: nearly all actives have a fitted effect of over 60% in size; also: potency is read from the fitted curve at half-maximal effect
Outline: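 Human lymphoblastoid cells (2500/well) were plated in complete medium, preincubated 5 hr at 37 C, then exposed to compounds for 24 hr at 37 C. Intracellular ATP was read by CellTiter-Glo luminescence, and AC50 came from Hill-equation concentration-response fits.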

[9] = Cell Viability - LYMP2-013 (AID 970); also: nearly all actives have a fitted effect of over 55% in size; also: potency is read from the fitted curve at half-maximal effect
Outline: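 Human lymphoblastoid cells, 2500/well, were preincubated 5 hr at 37 C, then treated with compounds for 24 hr at 37 C in complete medium. Intracellular ATP was read by CellTiter-Glo luminescence; AC50 from Hill-equation fits of concentration-response data.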

[10] = Cell Viability - LYMP2-017 (AID 972); also: nearly all actives have a fitted effect of over 55% in size; also: potency is read from the fitted curve at half-maximal effect
Outline: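 Human lymphoblastoid cells (2500/well) were seeded in complete medium, held 5 hr at 37 C, then exposed to compounds for 24 hr at 37 C. Intracellular ATP was read by CellTiter-Glo luminescence after 30 min at room temperature, with AC50 values from Hill-equation fits.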

[11] = Cell Viability - LYMP2-007 (AID 979);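 also: cells exposed to compound for 24 h before reading; nearly all actives have a fitted effect of over 60% in size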; also: potency is read from the fitted curve at half-maximal effect
Outline: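 Human lymphoblastoid cells (2500/well) were plated in complete medium, incubated 5 hr at 37 C, then exposed to compounds for 24 hr at 37 C. Intracellular ATP was read by CellTiter-Glo luminescence after 30 min at room temperature; AC50 from Hill fits.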

[12] = Cell Viability - LYMP2-010 (AID 981); also: nearly all actives have a fitted effect of over 55% in size; also: potency is read from the fitted curve at half-maximal effect
Outline: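 Human lymphoblastoid LYMP2-010 cells (2500/well) were preincubated 5 hr at 37 C, then exposed to compounds for 24 hr at 37 C in complete medium. Intracellular ATP was measured by CellTiter-Glo luminescence after 30 min at room temperature; AC50 from Hill-fitted concentration-response.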

[13] = Cell Viability - LYMP2-012 (AID 982); also: potency is read from the fitted curve at half-maximal effect
[14] = Cell Viability - LYMP2-018 (AID 985);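 also: compound exposure lasted 24 hr at 37 °C; nearly all actives have a fitted effect of over 50% in size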; also: potency is read from the fitted curve at half-maximal effect
Outline: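 Human lymphoblastoid cells (2500/well) were pre-incubated 5 hr at 37 C, then exposed to compounds for 24 hr at 37 C in complete medium. Viability was read as intracellular ATP by CellTiter-Glo luminescence; AC50 values came from Hill-equation fits.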

[15] = Cell Viability - LYMP2-020 (AID 986); also: nearly all actives have a fitted effect of over 55% in size; also: potency is read from the fitted curve at half-maximal effect
Outline: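 Human lymphoblastoid cells, 2500/well, were pre-incubated 5 hr at 37 C, then exposed to compounds for 24 hr at 37 C in complete medium. Intracellular ATP was read by CellTiter-Glo luminescence, and AC50 was derived by Hill fitting of concentration-response data.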

[16] = Cell Viability - LYMP2-022 (AID 987); also: nearly all actives have a fitted effect of over 55% in size; also: potency is read from the fitted curve at half-maximal effect
Outline: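 Human lymphoblastoid cells, 2500/well, preincubated 5 hr at 37 C, then exposed to compounds over a concentration range for 24 hr at 37 C in complete medium. Viability read as intracellular ATP by CellTiter-Glo luminescence after 30 min at room temperature; AC50 from Hill fits.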

[17] = Cell Viability - LYMP2-024 (AID 988); also: nearly all actives have a fitted effect of over 60% in size; also: potency is read from the fitted curve at half-maximal effect
Outline: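 Human lymphoblastoid cells (2500/well) in complete medium were preincubated 5 hr at 37 C, then exposed to compounds for 24 hr at 37 C. Intracellular ATP was read by CellTiter-Glo luminescence; AC50 from Hill-equation fits of concentration-response data.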

[18] = molecular target: Retinoic acid receptor RXR-alpha (Homo sapiens) (UniProt P19793); experiment: qHTS assay for small molecule antagonists of retinoid X receptor alpha signaling (AID 588546; active = well fitted inhibition curve with a large enough effect in the signal ratio, with a control signal flat, not every such curve was filed as active; the % refers to the signal ratio;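 also: cells stimulated with 9-cis-retinoic acid as agonist; % is scaled to controls: 0 for no effect and ±100 for the full control effect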); conditions: HEK293T RXRa-UAS-bla, beta-lactamase ratio, antagonist mode
Chain of Retinoic acid receptor RXR-alpha (Homo sapiens) (P19793 whole entry, looked up): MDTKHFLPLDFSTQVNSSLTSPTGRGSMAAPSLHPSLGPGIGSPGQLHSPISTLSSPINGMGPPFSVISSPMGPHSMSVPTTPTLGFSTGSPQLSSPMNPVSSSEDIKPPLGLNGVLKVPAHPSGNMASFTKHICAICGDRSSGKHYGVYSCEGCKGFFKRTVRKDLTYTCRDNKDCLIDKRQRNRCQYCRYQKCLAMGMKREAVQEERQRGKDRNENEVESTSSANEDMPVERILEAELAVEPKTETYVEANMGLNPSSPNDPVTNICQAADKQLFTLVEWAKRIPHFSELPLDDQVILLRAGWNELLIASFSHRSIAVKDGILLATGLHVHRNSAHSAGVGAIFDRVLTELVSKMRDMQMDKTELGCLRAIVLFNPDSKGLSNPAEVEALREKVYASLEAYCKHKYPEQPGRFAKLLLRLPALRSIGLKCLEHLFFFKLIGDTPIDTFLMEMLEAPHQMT
Outline: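 Beta-lactamase reporter inhibition, read as CCF4 fluorescence ratio (ex 405, em 460/530 nm) after 2 h at RT. HEK293T UAS-bla cells, 2500/well, were stimulated with 9-cis-RA at 500 or 100 nM final alongside test compound for 18 h at 37 C.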

[19] = qHTS assay for small molecule disruptors of the mitochondrial membrane potential - 5 hr assay (AID 651755; calls by dose curve; also: % is scaled to controls: 0 for no effect and ±100 for the full control effect; nearly all actives have a fitted effect of over 40% in size)
Outline: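 HepG2 cells (2,000/well), attached overnight, exposed to compound 5 hr at 37C, then Mito-MPS dye 30 min. Fluorescence read for monomers (490/535 nm) and aggregates (540/590 nm).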

[20] = qHTS assay for environmental chemicals that activate the Aryl hydrocarbon Receptor (AhR) signaling pathway (AID 651777); conditions: 1A2-DRE human hepatoma cells, luciferase, 24 h; activation: stronger effect = higher value; also: % of control where 0% means no effect; nearly all actives have a fitted effect of over 15% in size
Outline: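 Quantitative HTS in stably transfected human liver-derived cells whose luciferase gene sits downstream of the CYP1A2 promoter and dioxin response element. After 24 hr exposure at 37 C, One-Glo luminescence was measured.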

c1ccc2c(c1)[nH]c1ccccc12
inactive: Potency [1] | caspase-3 activation [2] 0.344% | outcome [3] | Potency [4] | Potency [5] | Potency [6] | Potency [7] | Potency [8] | Potency [9] | Potency [10] | Potency [11] | Potency [12] | Potency [13] | Potency [14] | Potency [15] | Potency [16] | Potency [17] | max response [18] 0.549% and -19.1% | Potency [19] | activation [20] 0.0505% and 2.39%

Cc1ccc(N)c([N+](=O)[O-])c1
inactive: Potency [1] | caspase-3 activation [2] -0.471% | outcome [3] | Potency [4] | Potency [5] | Potency [6] | Potency [7] | Potency [8] | Potency [9] | Potency [10] | Potency [11] | Potency [12] | Potency [13] | Potency [14] | Potency [15] | Potency [16] | Potency [17] | max response [18] -0.0872% and -10.2% | Potency [19] | activation [20] 2.83% and 1.74%

COc1ccc2[nH]cc(CCNc3ncncc3-c3ccccc3C(F)(F)F)c2c1
active: Potency [4] 0.251 µM

CCO
inactive: Potency [1] | caspase-3 activation [2] -0.073% | outcome [3] | Potency [4] | Potency [5] | Potency [6] | Potency [7] | Potency [8] | Potency [9] | Potency [10] | Potency [11] | Potency [12] | Potency [13] | Potency [14] | Potency [15] | Potency [16] | Potency [17] | max response [18] -6.86% | Potency [19] | activation [20] -1.26%

NC1=NC(S)C2N=CN=C2N1 (stereo not drawn)
inactive: outcome [3] | Potency [4] | Potency [5] | max response [18] 2.23% | Potency [19] | activation [20] -2.51%
active: Potency [1] 12.6 µM | Potency [6] 1.58 µM | Potency [7] 12.6 µM | Potency [8] 20 µM | Potency [9] 20 µM | Potency [10] 12.6 µM | Potency [11] 15.8 µM | Potency [12] 12.6 µM | Potency [13] 7.94 µM | Potency [14] 7.94 µM | Potency [15] 10 µM | Potency [16] 12.6 µM | Potency [17] 12.6 µM

OCCNCCO
inactive: Potency [1] | caspase-3 activation [2] 2.36% | outcome [3] | Potency [4] | Potency [5] | Potency [6] | Potency [7] | Potency [8] | Potency [9] | Potency [10] | Potency [11] | Potency [12] | Potency [13] | Potency [14] | Potency [15] | Potency [16] | Potency [17] | max response [18] -2.15% and -2.6% | Potency [19] | activation [20] 1.33% and -0.956%

c1ccccc1
inactive: Potency [1] | caspase-3 activation [2] 0.593% and 0.461% | outcome [3] | Potency [4] | Potency [5] | Potency [6] | Potency [7] | Potency [8] | Potency [9] | Potency [10] | Potency [11] | Potency [12] | Potency [13] | Potency [14] | Potency [15] | Potency [16] | Potency [17] | Potency [19]

CCC(O)OC(O)CC (stereo not drawn)
inactive: Potency [1] | caspase-3 activation [2] 0.389% and 0.685% | outcome [3] | Potency [4] | Potency [5] | Potency [6] | Potency [7] | Potency [8] | Potency [9] | Potency [10] | Potency [11] | Potency [12] | Potency [13] | Potency [14] | Potency [15] | Potency [16] | Potency [17] | max response [18] -3.68% and -1.43% | Potency [19] | activation [20] 0.464% [middle of 4 runs]

Nc1ccc(S(=O)(=O)O)cc1
inactive: Potency [1] | caspase-3 activation [2] 0.897% | outcome [3] | Potency [4] | Potency [5] | Potency [6] | Potency [7] | Potency [8] | Potency [9] | Potency [10] | Potency [11] | Potency [12] | Potency [13] | Potency [14] | Potency [15] | Potency [16] | Potency [17] | max response [18] -17.1% | Potency [19] | activation [20] -0.977% and -1%

Clc1ccccc1-c1ccc2ncnc(NCCN3CCOCC3)c2c1
active: Potency [4] 5.01 µM

Clc1cc(Cl)c(Cl)cc1Cl
inactive: Potency [1] | caspase-3 activation [2] 2.8% | outcome [3] | Potency [4] | Potency [5] | Potency [6] | Potency [7] | Potency [8] | Potency [9] | Potency [10] | Potency [11] | Potency [12] | Potency [13] | Potency [14] | Potency [15] | Potency [16] | Potency [17] | max response [18] 6.25% and -33.5% | Potency [19] | activation [20] -0.0961% and 4.29%

CC1(C)CC(N=C=O)CC(C)(CN=C=O)C1 (stereo not drawn)
inactive: Potency [1] | caspase-3 activation [2] 0.941% | outcome [3] | Potency [5] | Potency [6] | Potency [7] | Potency [8] | Potency [9] | Potency [10] | Potency [11] | Potency [12] | Potency [13] | Potency [14] | Potency [15] | Potency [16] | Potency [17] | max response [18] 12.5% and -8% | Potency [19] | activation [20] 2.53% and -0.0427%

CC(=O)OC/C=C(\C)CCC=C(C)C
inactive: Potency [1] | caspase-3 activation [2] 1.05% | outcome [3] | Potency [4] | Potency [5] | Potency [6] | Potency [7] | Potency [8] | Potency [9] | Potency [10] | Potency [11] | Potency [12] | Potency [13] | Potency [14] | Potency [15] | Potency [16] | Potency [17] | max response [18] 5.08% and 4.69% | Potency [19] | activation [20] 0.424% and -0.161%
